Inconclusive results are not listed. A call without a number means that no potency is given here. Unmarked numbers belong to inactive results. Calls of active or inactive are those of the source. Calls follow the shape of the full dose curve.

This is an account of results in PubChem BioAssay (Tox21).

The target in this experiment is Beta-2 adrenergic receptor (Homo sapiens) (UniProt P07550). In words: Adrenergic beta2 receptor (ADRB2) small molecule agonists, cell-based qHTS assay (AID 1963593).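 Also: CHO cells stably overexpressing human ADRB2.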 Put shortly:
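CHO cells stably over-expressing ADRB2 were plated overnight at 37C, then dosed with compounds plus a stimulation mix containing 100uM IBMX and 25uM Ro-20-1724 for 0.5hr at room temperature. cAMP was measured by HTRF competition, 1hr.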
For orientation: In qHTS, concentration-response curves come from the screen itself.

Chain of Beta-2 adrenergic receptor (Homo sapiens) (P07550 whole entry, looked up): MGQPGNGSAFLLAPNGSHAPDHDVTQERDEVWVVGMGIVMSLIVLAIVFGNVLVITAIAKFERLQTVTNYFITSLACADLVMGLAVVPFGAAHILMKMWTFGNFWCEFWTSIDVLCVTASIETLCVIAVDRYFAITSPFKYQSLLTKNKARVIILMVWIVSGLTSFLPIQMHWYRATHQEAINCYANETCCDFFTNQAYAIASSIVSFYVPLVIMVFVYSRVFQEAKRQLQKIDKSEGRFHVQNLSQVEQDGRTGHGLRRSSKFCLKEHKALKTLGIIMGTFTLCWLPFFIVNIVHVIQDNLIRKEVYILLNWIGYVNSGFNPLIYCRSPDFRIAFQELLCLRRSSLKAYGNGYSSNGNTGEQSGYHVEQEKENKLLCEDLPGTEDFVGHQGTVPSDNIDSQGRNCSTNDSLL

For the compound `CCOc1cc(OCC)c(C(=O)CCC(=O)O)cc1OCC`, the Potency entry was “inactive”.
As to `CCCCC(=O)O[C@]1(C(=O)CO)CC[C@H]2[C@@H]3CCC4=CC(=O)CC[C@]4(C)[C@H]3[C@@H](O)C[C@@]21C`, the Potency result is “inactive”.
In the case of `CCCCC1CCCCC(=O)O1` (stereo unspecified), the Potency entry was “inactive”.
Regarding `CCCCCCCC(=O)Oc1c(Br)cc(C#N)cc1Br`, the Potency result was “inactive”.
Same read-out and setting: with `Cc1cc(C)c(NC(=O)CN(CC(=O)O)CC(=O)O)c(C)c1Br` the entry was “inactive”.
Regarding `CCCCc1ccc2c(n1)[C@@H](c1ccc(OC)cc1C[C@H](C)C(=O)O)[C@H](C(=O)O)[C@H]2c1ccc2c(c1)OCO2`, the Potency result was “inactive”.
Still for that read-out and setting: the entry for `CC(C)OC(=O)C(C(=O)OC(C)C)=C1SC=CS1` is “inactive”; for `Cc1ccc(S)cc1` it is “inactive”; for `COc1ccc(-c2coc3cc(O)ccc3c2=O)cc1` it is “inactive”.
For `C=CCOC(=O)/C=C\C(=O)OCC=C`, the Potency result is “inactive”.
On the same count and under the same terms, the entry for `COC(=O)c1ccc(NC(C)=O)cc1OC` is “inactive”; for `O=C(Cn1ccnc1[N+](=O)[O-])NCCO` it is “inactive”.
The same measure, in the same setting: with `Cc1cc(O)c2c(c1)C(=O)c1cccc(O)c1C2=O` the entry was “inactive”.
The same measure, in the same setting: with `CCCCCCCCCCOCC(O)CN` (stereo unspecified) the entry was “inactive”; with `CCN(CC)CCOc1ccc(Cc2ccccc2)cc1`, “inactive”.
With `CC(C)(c1ccc(Oc2ccc3c(c2)C(=O)OC3=O)cc1)c1ccc(Oc2ccc3c(c2)C(=O)OC3=O)cc1`, the Potency result was “inactive”.
The same measure, in the same setting: the entry for `CC(CC(C#N)(c1ccccc1)C(C)C)N(C)C` (stereo unspecified) is “inactive”; for `CNc1c2c(nn1C)CCCC2` it is “inactive”.
As to `OCCCO`, the Potency entry is “inactive”.
Same read-out and setting: the entry for `CC(C)c1ccc(C#N)cc1` is “inactive”.
As for `CCCN(CCC)CCc1cccc2c1CC(=O)N2`, the Potency entry was “inactive”.
On the same count and under the same terms, the entry for `CCOc1ccccc1O` is “inactive”.
On the same count and under the same terms, the entry for `CCC(C(=O)OCCN(CC)CC)c1ccccc1` (stereo unspecified) is “inactive”; for `C[N+]1(CC2COC(c3ccccc3)(c3ccccc3)O2)CCCCC1` (stereo unspecified) it is “inactive”; for `C=CC(=O)OCC[N+](C)(C)C` it is “inactive”.
On the same count and under the same terms, the entry for `CCC(CO)(CO)[N+](=O)[O-]` is “inactive”.
As for `CCCCCCCCCC=O`, the Potency result was “inactive”.
With `CCCCOC(=O)C(C)Oc1ccc(Oc2ccc(C(F)(F)F)cn2)cc1` (stereo unspecified), the Potency entry was “inactive”.
With `O=C1CCCCCCCCCCOCCCCO1`, the Potency result was “inactive”.
Same read-out and setting: with `Cc1ccccc1CCO` the entry was “inactive”.
With `CNC(=O)c1ccccc1Sc1ccc2c(/C=C/c3ccccn3)n[nH]c2c1`, the Potency result was “inactive”.
On the same count and under the same terms, the entry for `O=C1OC(=O)c2cc([N+](=O)[O-])ccc21` is “inactive”; for `CC(C)(O)CCc1ccccc1` it is “inactive”.
Still for that read-out and setting: with `CCOC(=O)c1cccnc1` the entry was “inactive”; with `CCOC(=O)C1=NOC(c2ccccc2)(c2ccccc2)C1`, “inactive”; with `CCCCCCC/C=C/C=O`, “inactive”.
Same read-out and setting: with `Cc1cc(C(=O)O)ccc1[N+](=O)[O-]` the entry was “inactive”; with `CCCC(C)C(=O)OCC` (stereo unspecified), “inactive”; with `O=S(O)O`, “inactive”.
On to `CN1CCN(CC(=O)N2c3ccccc3C(=O)Nc3cccnc32)CC1`, for which the activation was -0.465% [at 8.39 µM].
Turning to `Nc1nc(-c2ccc([N+](=O)[O-])cc2)cs1`, the Potency entry was “inactive”.
